Data from PMC4336329 (PLoS ONE, 2015).
In all, about 310,000 compounds went through this assay and about 14,000 (4.5%) showed an effect of 50% or more. The effect is printed as a negative number. The sample as a whole holds a higher share of strong results than the screen did.

Each molecule was assayed against human ether-à-go-go-related gene (hERG) potassium channel (human, UniProt Q12809) (assay: primary screen, population patch clamp on CHO cells stably expressing hERG; higher = less effect of the substance).
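Note: peak tail current of the secondary pulse compared with the same well before compound.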

Chain of human ether-à-go-go-related gene (hERG) potassium channel (Q12809 whole entry, looked up): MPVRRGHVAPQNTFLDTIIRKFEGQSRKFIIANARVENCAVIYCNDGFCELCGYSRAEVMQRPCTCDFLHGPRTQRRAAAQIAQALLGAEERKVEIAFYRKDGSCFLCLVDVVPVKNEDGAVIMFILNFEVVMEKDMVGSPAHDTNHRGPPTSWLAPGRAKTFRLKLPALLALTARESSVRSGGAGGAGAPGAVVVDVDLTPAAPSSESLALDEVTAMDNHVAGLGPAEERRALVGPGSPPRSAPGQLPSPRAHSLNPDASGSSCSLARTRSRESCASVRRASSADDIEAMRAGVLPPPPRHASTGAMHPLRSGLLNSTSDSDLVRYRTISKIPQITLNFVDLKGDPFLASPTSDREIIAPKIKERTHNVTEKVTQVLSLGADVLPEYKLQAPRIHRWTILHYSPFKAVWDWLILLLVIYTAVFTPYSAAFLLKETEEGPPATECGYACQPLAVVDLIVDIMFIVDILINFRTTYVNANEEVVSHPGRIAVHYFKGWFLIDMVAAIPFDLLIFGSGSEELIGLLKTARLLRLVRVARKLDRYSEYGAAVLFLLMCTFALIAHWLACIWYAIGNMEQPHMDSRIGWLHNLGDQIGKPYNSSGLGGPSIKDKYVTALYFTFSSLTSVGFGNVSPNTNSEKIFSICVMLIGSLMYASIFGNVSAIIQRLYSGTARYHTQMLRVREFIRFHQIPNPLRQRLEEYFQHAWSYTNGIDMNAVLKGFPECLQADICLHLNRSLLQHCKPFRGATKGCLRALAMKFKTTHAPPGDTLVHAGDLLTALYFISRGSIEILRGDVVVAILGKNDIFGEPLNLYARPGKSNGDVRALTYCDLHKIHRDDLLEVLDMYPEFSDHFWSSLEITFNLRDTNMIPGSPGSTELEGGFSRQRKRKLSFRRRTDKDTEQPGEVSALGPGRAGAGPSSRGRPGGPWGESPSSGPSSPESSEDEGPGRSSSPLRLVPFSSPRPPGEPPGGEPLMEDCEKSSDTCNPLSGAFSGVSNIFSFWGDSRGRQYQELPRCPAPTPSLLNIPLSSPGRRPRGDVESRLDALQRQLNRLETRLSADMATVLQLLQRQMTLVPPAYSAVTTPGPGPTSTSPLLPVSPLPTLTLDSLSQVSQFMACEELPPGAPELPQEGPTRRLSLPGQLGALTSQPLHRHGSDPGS

Compound	hERG current change (%, negative = inhibition) at 10uM
O=C(NCCCN1CCCC1=O)C(=O)NCC1OCCCN1S(=O)(=O)c1cc(F)ccc1F (stereo not drawn)	23.8%
COc1ccccc1NC(=O)COc1ccc(Br)cc1CO	-4.58%
NS(=O)(=O)c1ccc(CCNC(=O)Nc2ccc(Cl)cc2)cc1	-9.65%
Brc1ccc(C2=CSC3=NCCN23)cc1	-29.5%
CSc1ccc(/C=N/N2CCN(Cc3ccc(Cl)cc3)CC2)cc1	8.01%
COc1cc(NC(=O)CN(C)S(=O)(=O)c2ccc3c(c2)CCC(=O)N3)cc(OC)c1	-23.9%
CN1C=CC2=C(C#N)C(N)C(C#N)(C#N)[C@H](c3ccccc3)[C@H]2C1 (stereo partly drawn)	-4.67%
COc1cc(NC(=O)C2CC2)c(OC)cc1NC(=O)CCC(=O)NC1CCN(Cc2ccccc2)CC1	2.82%
CCc1ccc(NC(=O)C2CCN(S(=O)(=O)c3ccc4[nH]c(=O)ccc4c3)CC2)cc1	3.6%
CCCN1CCN(S(=O)(=O)c2cn(C)nc2C)CC1	22%
Cc1ccc(S(=O)(=O)N(CCC(=O)O)c2ccccc2)cc1	-10.5%
COc1ccc(C(=O)/C=C/N(C)C)cc1OC	7.92%
O=C(c1cc(-c2ccccc2)on1)N1CCCC1	9.39%
CC(=O)Nc1ccc(SC[C@H](c2ccccc2)N2CCN(CCc3ccccc3)CCC2=O)cc1	-75.1%
CCN(CC)CCn1c(=N)n(CC(O)c2ccc(OC)c(OC)c2)c2ccccc21.Cl (stereo not drawn)	14.4%
O=C(c1cc(-c2ccncc2)nc2ccccc12)N1CCN(S(=O)(=O)/C=C/c2ccccc2)CC1	-66.6%
CC(C)N1CCC(N2CCN(Cc3cccnc3)CC2CCO)CC1 (stereo not drawn)	20.3%
CC(C)N1CCC(N2CCN(Cc3ccc4nonc4c3)CC2CCO)CC1 (stereo not drawn)	-27.5%
Cc1cccc(-n2c(SCC(=O)NCc3ccco3)nnc2-c2ccco2)c1	-75.7%
COCCNC(=O)Nc1ccc2c(c1)N(C)C(=O)CS2	11.5%
CC(C)Cn1c(N)c(C=O)c(=O)n(C)c1=O	26.4%
COc1cc(/C=C(\C#N)C(=O)NCc2cccs2)ccc1O	-0.725%

Compound	hERG current change (%, negative = inhibition) at 10uM
N#CC1=C(SCC(=O)c2cc3ccccc3oc2=O)NC(=O)C(C#N)C12CCCC2 (stereo not drawn)	-54.5%
CC(C)N1CCc2c(sc(NC(=O)c3ccc(C(=O)c4ccccc4)cc3)c2C(N)=O)C1.Cl	-38.2%
Cc1ccc(-n2ncc(C(=O)NCC3CCN(C4CCCC4)C3)c2C2CCN(C(=O)OC(C)(C)C)CC2)cc1 (stereo not drawn)	-20.4%
Cc1onc(-c2ccccc2)c1C(=O)N/N=C/c1ccc(O)c([N+](=O)[O-])c1	9.34%
Cc1ccc(-n2ncc3c2CC(C)(C)CC3NC(=O)c2ccccn2)cc1 (stereo not drawn)	-73.7%
Cc1cc(C)nc(/N=C(\N)Nc2ccc(S(=O)(=O)Nc3nc(C)cc(C)n3)cc2)n1.Cl	38%
CN(C)c1cccc(NC2=CC(=[N+]3CCOCC3)CC(C)(C)C2)c1.[I-]	-65.6%
COc1ccc(N2CCN(C(=O)C(NC(=O)c3c(F)cccc3F)C(C)C)CC2)cc1 (stereo not drawn)	10.5%
CCOC(=O)c1cnc2c(C(=O)OC)cccc2c1NCc1cccnc1	-70.5%
Cc1cc(C(=O)CSc2nc3ccccc3[nH]2)c(C)n1CC1CCCO1 (stereo not drawn)	-12.5%
Cn1cc(CN2CCN(Cc3ccccc3)CC2)c(-c2cccc(Cl)c2)n1	-53%
Cc1ccc(CNC(=O)CN(c2cccc([N+](=O)[O-])c2)S(=O)(=O)c2ccccc2)cc1	-25%
CCOC(=O)c1c(C)oc2ccc(O)c(CN3CCCCC3)c12	-37.4%
CCCCc1nc(SCC(=O)Nc2cccc(Cl)c2)n[nH]1	-4.4%
Cc1cc(C)cc(NC(=S)N2CCN(S(C)(=O)=O)CC2)c1	4.55%
CC1(C)CC(C(CCN(Cc2ccccc2)C(=O)c2ccco2)c2ccc(F)cc2)CCO1 (stereo not drawn)	-10.4%
CCNC(=S)N1CCC(c2nc3ccccc3s2)CC1	-25.7%
CCOc1ccc(S(=O)(=O)N2CCN(Cc3ccccc3)CC2)cc1	1.61%
Br.O=C(CN1C2=NCCCN2c2ccccc21)c1cccc(Br)c1	-71%
Cc1cccc(OCc2nnc(SCC(=O)Nc3cccc(C(=O)N4CCOCC4)c3)o2)c1C	-2.16%
O=C(NCCS(=O)(=O)N1CCN(c2ccccc2F)CC1)c1ccco1	-16.5%
Cc1cccn2c(=O)c3cc(C(=O)NC4CCCCC4)c(=N)n(Cc4ccc(F)cc4)c3nc12	-77.1%

Compound	hERG current change (%, negative = inhibition) at 10uM
CCOc1cccc(C(=O)NC(=S)Nc2ccc(N3CCN(CC)CC3)cc2)c1	-72.1%
CCN(CC)S(=O)(=O)c1cc(NS(=O)(=O)c2cccc(Cl)c2Cl)ccc1C	-1.79%
CC(C)(C)NC(=O)C(OC(=O)c1cccs1)c1ccccc1 (stereo not drawn)	58.8%
c1ccc(-c2cnc(CSc3ncnc4sccc34)o2)cc1	7.1%
CCCCCN(C(=O)CCC(=O)OCC(=O)c1cccc(OC)c1)c1c(N)n(CCCC)c(=O)[nH]c1=O	-64.6%
O=C(Nc1ccccc1)c1cc(S(=O)(=O)Nc2cccnc2)ccc1Cl	-3.06%
Br.C1=C(c2ccccc2)N2CCN=C2S1	-7.6%
CCOc1ccc(CNc2ccc3c(c2)ncn3C(C)(C)C)cc1	-58.6%
Cc1cccc(C)c1OCc1cc(C(=O)N2CCCCCCC2)no1	-0.442%
N=C1C(c2ccc(Br)cc2)=C(O)C2CCc3ccccc3N12 (stereo not drawn)	-30.5%
CC1(C)CC(NC(=O)c2ccc(Cl)cc2Cl)CC(C)(C)N1	2.81%
NC(=O)C1CCN(CC(=O)Nc2cccnc2Cl)CC1	19.4%
Cc1ccc(C(=O)NC(C)C2CC3CCC2C3)cc1 (stereo not drawn)	19.1%
CCOc1ccc(NC(=S)NC(=O)c2cncc(Br)c2)cc1	10.1%
O=c1c2ccccc2nc(-c2ccc(Cl)cc2)n1C1CCS(=O)(=O)C1 (stereo not drawn)	-2.23%
O=C1CCc2cc(S(=O)(=O)N3CCC(C(=O)NCc4ccccn4)CC3)ccc2N1	16.9%
CC(NC(=O)/C=C/c1ccco1)c1nc2ccccc2n1Cc1cccc(Cl)c1 (stereo not drawn)	-67.2%
COc1ccc(-n2c(CNc3ccc(C)cc3)nnc2SCC(=O)Nc2nc(-c3ccccc3)cs2)cc1	-23.1%
C=C(C)C1Cc2nc(N)nc(C)c2C1 (stereo not drawn)	10.8%
CCOC(=O)N1CCN(c2ccc(C(F)(F)F)cn2)CC1	-4.3%
S=c1[nH]nc(COc2ccc(Cl)cc2)n1C1CCCCC1	14.3%
Cc1ccc(-n2nc3c(N4CCC(C(=O)N5CCN(C)CC5)CC4)nnc(C)c3c2C)cc1	11.9%

Compound	hERG current change (%, negative = inhibition) at 10uM
O=c1c2c3c(sc2nc2n1CCCCC2)C(O)CCC3 (stereo not drawn)	3.27%
CCCn1c(SCC(=O)/C(C#N)=C(\C)N)n[nH]c1=O	7.25%
Cc1ccc(C(=O)Oc2ccc(C(=S)N3CCOCC3)cc2)cc1	-7.84%
O=C1NC2(CCc3ccccc32)C(=O)N1CCOc1ccc(Cl)cc1 (stereo not drawn)	-29.8%
O=C(NCC1CC1)c1onc(CSc2ccncc2)c1C(=O)NCC1CC1	-11.9%
CN(C)C1=NCCN1CCC1CCCC1	1.87%
CCC(C)NC(=O)CNC(=S)N(CCCN1CCOCC1)Cc1cccs1 (stereo not drawn)	-14.4%
Cc1cc(C)c2[nH]c(O)c(N=NC3=NC(=O)CS3)c2c1	-19.6%
CCOC(=O)N1CCN(Cc2nc(N)nc(Nc3ccc(Cl)cc3)n2)CC1	-72.4%
COc1cc(C)c(Br)cc1S(=O)(=O)NCCCN1CCOCC1	9.66%
CC1=CC(C)(C)Nc2ccc(OC(=O)CN3C(=O)c4ccccc4C3=O)cc21	15%
O=C(c1ccc(F)cc1)N1CCN2C(=O)c3ccccc3C12c1ccccc1 (stereo not drawn)	-31.5%
Cc1ccc(C(CC(=O)N2CCCC2)c2ccccc2)c(O)c1 (stereo not drawn)	4.04%
O=[N+]([O-])c1cccc(C(=NCc2ccccc2)NO)c1	15.9%
Cc1c(NC(=O)C(C)OC(=O)c2cccs2)c(=O)n(-c2ccccc2)n1C (stereo not drawn)	3.46%
COc1ccc(CNC(=O)CSc2ccc(Br)cc2)cc1OC	-63.1%
c1ccc2nc3c(nc2c1)OCC1CCCCN31 (stereo not drawn)	-14.2%
O=C(Nc1cccc(F)c1)C1CCN(C(=O)c2ccco2)CC1	-26.4%
FC(F)(F)c1cc(-c2ccc(Cl)cc2)nc(NCc2cccnc2)n1	3.07%
CCCOC(=O)c1ccc(OCC(O)CN2CCN(C(=O)c3ccccc3)CC2)cc1.Cl (stereo not drawn)	-73.7%
CC1CCN(CCC(=O)Nc2ccc(Br)cc2)CC1.Cl	-54.6%
